# Screening results: PubChem, National Center for Advancing Translational Sciences (NCATS)
# Hits are enriched below; roughly 1.2% of the tested compounds scored in any of these assays.
# Anesthetic bind: binds horse apoferritin like a general anesthetic | P02791 | apoferritin/1-aminoanthracene competitive binding, fluorescence | Potency, µM (highest dose often 77.5 µM), inactives show at the highest dose activity change, negative = displacement, most hits filed as inhibitors | 0.074% of 350,000 active | AID 485281; further: on the % scale 0 is the no-effect control and ±100 the full control effect; nearly all actives have a fitted effect of over 20% in size
# Target sequence (P02791 2-175 limits assumed): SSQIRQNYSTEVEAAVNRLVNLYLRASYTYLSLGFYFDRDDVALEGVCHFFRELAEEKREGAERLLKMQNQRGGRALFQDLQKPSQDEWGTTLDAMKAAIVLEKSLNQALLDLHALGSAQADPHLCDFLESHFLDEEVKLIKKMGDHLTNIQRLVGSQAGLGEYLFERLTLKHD
#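 In PBS, apoferritin at 10 uM is loaded with 1-AMA from a 50% saturated solution. After 10 min of compound exposure at ambient temperature, reduced 535 nm fluorescence indicates probe displacement.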
# ERG Ets-DNA blk: inhibitors of human ERG Ets domain-DNA interaction. fluorescence polarization, His-ERG Ets domain / labelled DNA. Potency, µM (titrated, usually from 76.9 µM), for inactives: top-dose FP activity, negative = inhibition, hits mostly inhibitors. 0.028% of 370,000 active; active means well fitted inhibition curve with a large enough effect in the polarisation, with a control signal flat; inconclusive means small, poorly fitted or top-dose-only effect, or effect the other way, or a change in a side signal; inactive means no such curve, though single readings can be large or run the other way; the % refers to the polarisation;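 further: polarization taken with two DNA probes labelled with fluorescein and Texas red; % of control where 0% means no effect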
# Target sequence (P11308 whole entry, looked up, the tested form may be a part): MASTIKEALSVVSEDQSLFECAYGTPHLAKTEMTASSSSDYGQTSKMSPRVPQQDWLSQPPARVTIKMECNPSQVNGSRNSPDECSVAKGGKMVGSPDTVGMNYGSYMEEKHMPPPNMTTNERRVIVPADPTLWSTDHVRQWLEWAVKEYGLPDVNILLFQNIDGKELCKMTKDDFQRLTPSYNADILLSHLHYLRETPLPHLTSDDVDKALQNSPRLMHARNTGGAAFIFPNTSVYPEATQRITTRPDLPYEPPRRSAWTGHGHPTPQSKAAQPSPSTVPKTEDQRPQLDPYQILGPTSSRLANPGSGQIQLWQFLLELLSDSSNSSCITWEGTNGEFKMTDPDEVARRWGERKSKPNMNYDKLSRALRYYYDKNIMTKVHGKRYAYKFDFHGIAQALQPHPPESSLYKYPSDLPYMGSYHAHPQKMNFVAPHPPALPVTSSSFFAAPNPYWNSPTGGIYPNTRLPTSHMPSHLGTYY
#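 His-tagged ERG Ets domain (1 uM in the protein solution; 300mM KCl, 50mM Tris-HCl, 1mM EDTA, 1mM DTT, pH 7.5) received compound, then a probe mix of 5 nM fluorescein-DNA and 100nM Texas-615-DNA. Fluorescence polarization was read for both dyes.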
# BRCA1 expr act: activators of BRCA1 expression; MCF7-BRCA1-FFLuc reporter, luminescence, 48 h; response scale: scaled: vehicle 0%, 10 µM genistein 100%; Potency, µM (doses to about 46.1 µM), without a hit: at the highest dose activation, hits mostly activators; 1.1% of 380,000 active; further: nearly all actives have a fitted effect of over 80% in size
#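 48 h compound treatment of MCF7-BRCA1-FFLuc cells (phenol-red free MEM, 37 °C), then 15 min with luciferase substrate and luminescence imaging.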
# RGS12 GoLoco inh: RGS12 GoLoco-Gai1 interaction inhibition. 0.44% of 230,000 active. Gai1:RGS12 GoLoco peptide FP, rhodamine, 10 min. Potency, µM (series often up to 61.6 µM), without a hit: top-dose activity, negative = inhibition, usual class: inhibitors. P63096. AID 880; active means well fitted inhibition curve with a large enough effect, not every such curve was filed as active; inactive means no such curve, though single readings can be large or run the other way; further: on the % scale 0 is the no-effect control and ±100 the full control effect; nearly all actives have a fitted effect of over 30% in size
# * = called active by the depositor; ? = inconclusive; . = no result given; [ ] = another dose, or the depositor's remark. Unless noted, the call rests on the fitted dose curve; in most records, active means well fitted curve in the direction sought with a large enough effect; inconclusive means small, poorly fitted or top-dose-only effect, or another doubt; inactive means no such curve, though single readings can be large; an effect the other way counts as inactive or inconclusive. Potency means the concentration at half of the fitted maximal effect.
SMILES,Anesthetic bind,ERG Ets-DNA blk,BRCA1 expr act,RGS12 GoLoco inh
Cc1ccc(SCc2nc(-c3ccccc3)no2)cc1,-14%,-7%,79%,5%
CC(C)(C)c1ccc(C(=O)CS(=O)(=O)c2ccccc2)cc1,?,2%,4µM*,-8%
O=C(Nc1cccc([N+](=O)[O-])c1)C(=O)N1CCCCC1,-6%,3%,4.5µM*,23%
O=C(O)CCCCn1cnc2c(=S)nc[nH]c21,.,.,.,-11%[14.2 µM]
O=C(CSc1cn(Cc2ccccc2)c2ccccc12)N1CCOCC1,-5%,9%,7.9µM*,3%
O=C(CC(C(=O)O)n1ccnc1)c1ccc(Cl)cc1 (stereo not given),.,.,-15%,.
CCOc1ccc(NC(=O)COc2ccc(OC)cc2)cc1,-7%,7%,27%,-1%
CCCN1CNc2c(c(=O)[nH]c(=S)n2CCC(C)(C)C)C1,.,.,0%,.
CCCCCCN,.,.,.,28µM*
Cc1ccc(S(=O)(=O)N2CCN(c3nc(-c4cccs4)nc4ncccc34)CC2)cc1,.,.,25%,.
COc1nc(-c2ccccc2)ccc1-c1noc(-c2ccccc2)n1,1%,5%,6.3µM*,28%
COc1ccc2nc3oc(C(=O)N4CCCCC4)cc3cc2c1,23%,9%,7.1µM*,11%
CSc1nc2sc3c(c2c(=O)[nH]1)CCC(C)C3 (stereo not given),-4%,0%,-7%,-4%
CCN(CC)c1ccc(Nc2nc(-c3cccnc3)cs2)cc1,-6%,-17%,4µM*,.
C(=C\c1ccnc2ccccc12)/c1ccc(N2CCOCC2)cc1,.,.,-29%,.
Nc1ccc(C23CC4CC(CC(O)(C4)C2)C3)cc1,14µM*,8%,2%,-8%
Cc1cc(NC(=O)CCNS(=O)(=O)c2ccc3c(c2)CCCC(=O)N3)ccc1Br,-17%,-6%,-23%,.
Cc1cc(C)cc(C(=O)NC(=S)Nc2ccc3c(c2)OCCO3)c1,0%,-9%,?,.
CCCCC[C@H](O)/C=C/C=C\C/C=C\C=C\[C@@H](O)CCCC(=O)O,.,.,.,0%
COc1ccc(CCNC(=O)c2cccn2C)cc1,-8%,5%,2.8µM*,.
O=C(NCc1ccccn1)Nc1ccc(Cl)cc1Cl,-3%,-7%,7.9µM*,.
CC1CCCCN1C(=O)COC(=O)c1cc(Cl)c2c(c1)OCO2 (stereo not given),.,1%,11µM*,.
CC(=O)c1cnc2c(-c3ccc(Cl)cc3)cnn2c1C,-2%,-2%,3.5µM*,4%
COc1ccc(CNC(=O)Nc2cccc(C)c2)cc1,-9%,-2%,3.2µM*,-2%
C/C(=N\NC(=O)c1ccoc1C)c1ccccc1,-2%,2%,4µM*,7%
SMILES,Anesthetic bind,ERG Ets-DNA blk,BRCA1 expr act,RGS12 GoLoco inh
O=C(CSCCO)Nc1ccc(C2CCCCC2)cc1,7.1µM*,-4%,63%,-10%
CC(C)(C)c1ccc(OCCC(=O)NC2=NCCS2)cc1,13µM*,3%,-25%,5%
COc1cc(OC)c(NC(=O)N2CCc3c(sc4c3CCCC4)C2c2ccccc2)cc1Cl (stereo not given),0%,11%,.,.
O=C(N/N=C1\CCCCc2ccccc21)c1ccccn1,?,0%,13µM*,-1%
CC(O)c1n(C)c(Cl)c[n+]1C (stereo not given),2%,1%,-5%,13µM*
c1ccc(CCn2nnc3ccccc32)cc1,-2%,-13%,13µM*,-2%
Cc1ccc(CSc2ncn(-c3ccccc3)n2)cc1,?,4%,11µM*,-110%
c1ccc2[nH]c(-c3cscn3)nc2c1,-4%,-4%,11µM*,-2%
N/C(=N\OC(=O)/C=C/c1ccccc1)c1ccccc1,-17%,.,7.1µM*,5%
CCN(CC)CCC[C@H](C)Nc1c2ccc(Cl)cc2nc2ccc(OC)cc12,80%[29.3 µM],.,.,-11%[21.6 µM]
CCOc1ccc(CCNC(=O)c2cc3c(=O)n(CC)c4ccccc4c3s2)cc1OCC,2%,-20%,0%,.
CCC(C(=O)Nc1ccc2c(c1)OCCO2)n1nnc2ccccc2c1=O (stereo not given),-20%,-9%,10µM*,.
CC(=O)N(c1nnc(-c2ccc(C)cc2)s1)C1CCCC1,?,-9%,11µM*,.
O=c1[nH]c2cc(Cl)c(O)cc2o1,6%,.,.,.
CN(C)c1ccc(/C=C/c2ccccn2)cc1,.,.,-41%,.
O=C(NNCc1ccccc1)c1ccccc1,.,-2%,-2%,.
COc1ccc(-c2csc(N)n2)cc1,-9%,1%,10µM*,1%
CC(C)CC(NC(=O)NC(CCC(=O)O)C(=O)O)C(=O)O (stereo not given),-8%,.,.,.
CCN(CC)c1ccc(NC(=O)CCCCCN2C(=O)c3ccccc3C2=O)cc1,?,-14%,-22%,22µM*
O=c1cc(-c2ccccc2)oc2cc(O)cc(O)c12,-11%[29.3 µM],-2%,?,16%
CC(C)N(C(=O)COC(=O)c1ccc(Cl)c(S(N)(=O)=O)c1)C(C)C,-14%,3%,6%,-1%
O=C(/C=C/c1cccc([N+](=O)[O-])c1)N1CCOCC1,0%,5%,17%,-1%
C#CC(C)OC(=O)Nc1cccc(Cl)c1 (stereo not given),-20%,.,.,.
Cc1ccc(Cl)c(OCC(=O)OCC(=O)c2ccc[nH]2)c1,.,23%,3%,.
N#C/C(=C\c1ccc(N2CCOCC2)o1)c1ccccc1,-12%,.,-7%,7.1µM*
SMILES,Anesthetic bind,ERG Ets-DNA blk,BRCA1 expr act,RGS12 GoLoco inh
Cc1ccc(C(=O)c2ncc[nH]2)cc1,.,3%,14µM*,.
O=[N+]([O-])c1ccc(N/N=C\c2cccnc2)nc1,-2%,-2%,2%,7%
COc1ccc(NC(=O)CSc2nc(SC)ns2)cc1,0%,2%,4.5µM*,.
O=C(Cc1cccs1)NCc1cccc(CNC(=O)Cc2cccs2)c1,-2%,-7%,13%,-3%
Cc1ccc(SCc2nc(-c3ccccn3)no2)cc1,?,-5%,5µM*,10%
COc1ccc(/C=C/C(=O)NC(=S)N2CCOCC2)cc1,-5%,5%,75%,.
CCCCN(CCCC)CC(O)c1cc(Cl)cc2c1-c1ccc(Cl)cc1C2=Cc1ccc(Cl)cc1 (stereo not given),.,.,-30%,.
O=[N+]([O-])c1ccccc1N/N=C\c1ccccc1Cl,-8%,1%,2.5µM*,-3%
Cc1cccn2c(=O)c3cc(C(=O)NCCC4=CCCCC4)n(C)c3nc12,2%,-6%,0%,.
O=C(COc1ccc(-c2ccccc2)cc1)N1CCCC1,-11%,13%,13µM*,14%
Cc1c(C(=O)N2CCCC2)oc2c1-c1nn(CC(=O)NCc3cccc(Br)c3)cc1CC2,-9%,-3%,.,.
O=C(C[n+]1cccc2cc(Cl)ccc21)c1cccc([N+](=O)[O-])c1,.,.,5%,.
